High-throughput results (PubChem BioAssay)
PAFAH2 FP inh – PAFAH2 enzyme inhibitors, primary screen, biochemical, fluorescence polarization, human. Platelet-activating factor acetylhydrolase 2, cytoplasmic (Homo sapiens), Q99487. recombinant PAFAH2, FP-rhodamine activity probe. inhibition, % at 3.39 µM. 340,000 tested, 0.99% active. AID 492956, 2010;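 active = inhibition above the mean over all tested compounds plus 3 SD, cut at about 30% in these data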;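 also: inhibitors block probe labeling of enzyme so polarization drops; 0% = enzyme with DMSO and 100% = wells lacking PAFAH2 protein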
PAFAH1B3 inh – PAFAH1B3 enzyme inhibitors, primary screen, biochemical, fluorescence polarization, human; 340,000 tested, 0.28% active; recombinant PAFAH1B3, FP-rhodamine probe; inhibition, % at 3.39 µM; Platelet-activating factor acetylhydrolase IB subunit alpha1 (Homo sapiens), Q15102;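 active = inhibition above the screen-wide average of all tested compounds plus 3 SD, cut at about 25% in these data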;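 also: 0% = enzyme with DMSO only and 100% = wells lacking PAFAH1B3 protein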
PAFAH1B2 FP inh – PAFAH1B2 enzyme inhibitors, primary screen, biochemical, fluorescence polarization, human; recombinant PAFAH1B2, FP-rhodamine activity probe; Platelet-activating factor acetylhydrolase IB subunit alpha2 (Homo sapiens), P68402; inhibition, % at 3.39 µM; 340,000 tested, 1.2% active;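 active = inhibition above the mean of all tested compounds plus 3 SD, cut at about 24% in these data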;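 also: 0% = enzyme with DMSO and 100% = wells lacking PAFAH1B2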
Target sequence (P68402 whole entry, looked up): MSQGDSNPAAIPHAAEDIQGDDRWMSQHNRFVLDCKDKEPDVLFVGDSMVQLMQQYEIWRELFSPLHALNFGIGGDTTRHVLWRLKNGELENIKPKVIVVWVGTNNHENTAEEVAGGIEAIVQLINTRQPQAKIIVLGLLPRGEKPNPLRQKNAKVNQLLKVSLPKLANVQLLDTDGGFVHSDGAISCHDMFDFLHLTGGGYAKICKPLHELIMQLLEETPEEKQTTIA
pPAFAH FP inh – pPAFAH enzyme inhibitors, primary screen, biochemical, fluorescence polarization, human; recombinant pPAFAH, FP-rhodamine probe fluorescence polarization; inhibition, % at 3.39 µM; 330,000 tested, 1.5% active; AID 463082, 2010; Platelet-activating factor acetylhydrolase (Homo sapiens), Q13093;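 active = inhibition above the mean inhibition across the screen plus 3 SD, cut at about 25% in these data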;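 also: inhibitors block binding of the rhodamine activity-based probe so polarization drops; 0% = enzyme with DMSO and 100% = wells lacking pPAFAH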
PKA-R2B activ – activators of PKA-R2B holoenzyme, primary screen, biochemical, fluorescence polarization, Cy5-IP20, human. cAMP-dependent protein kinase catalytic subunit beta (Homo sapiens) + cAMP-dependent …. 340,000 tested, 0.079% active. PKA-R2B holoenzyme dissociation; R2B truncated from residue 108, S112A mutant; 0% DMSO only, 100% 113 µM cGMP. activation, % at 11.4 µM;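 active = activation above a cutoff set at the mean over all compounds plus 3 SD, cut at about 18% in these data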;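 also: higher means more holoenzyme dissociation and a rise in polarization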
Target sequence (P31323 whole entry, looked up, other chains not shown, the tested form may be a part): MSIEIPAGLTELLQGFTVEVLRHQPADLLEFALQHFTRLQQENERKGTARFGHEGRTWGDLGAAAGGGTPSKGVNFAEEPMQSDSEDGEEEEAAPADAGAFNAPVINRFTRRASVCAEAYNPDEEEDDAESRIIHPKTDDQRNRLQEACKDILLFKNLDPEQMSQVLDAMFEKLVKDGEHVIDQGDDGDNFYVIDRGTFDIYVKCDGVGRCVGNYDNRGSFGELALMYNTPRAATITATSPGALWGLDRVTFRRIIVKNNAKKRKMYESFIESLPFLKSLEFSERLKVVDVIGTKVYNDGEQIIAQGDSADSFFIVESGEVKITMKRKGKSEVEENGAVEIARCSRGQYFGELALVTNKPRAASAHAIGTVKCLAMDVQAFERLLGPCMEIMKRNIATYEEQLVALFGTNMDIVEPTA
PKA-R1A act – activators of PKA-R1A holoenzyme, primary screen, biochemical, fluorescence polarization, Cy5-IP20, bovine R1A, mouse PKAc; cAMP-dependent protein kinase type I-alpha regulatory subunit (Bos taurus) + …; PKA-R1A dissociation; scaled: DMSO 0%, 113 µM cGMP 100%; activation, % at 11.4 µM; 340,000 tested, 0.083% active;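 active = percent activation above the mean of all tested compounds plus 3 SD, cut at about 19% in these data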;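 also: higher means more PKAc released from R1A so a rise in polarization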
PAFAH2 confirm – PAFAH2 enzyme inhibitors, confirmation, biochemical, fluorescence polarization, human; inhibition, % at 3.39 µM; recombinant PAFAH2, FP-rhodamine activity probe; shares compounds with PAFAH2 FP inh; 2,300 tested, 65% active;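 active = mean inhibition over three repeats above a set limit taken from the earlier primary screen, cut at about 30% in these data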;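 also: inhibitor blocks binding of rhodamine activity probe so polarization falls; 0% = enzyme with DMSO and 100% = wells lacking PAFAH2 protein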
* = called active by the depositor; . = no result given. Hits are enriched below; roughly 2.6% of the tested compounds scored in any of these assays.

SMILES | PAFAH2 FP inh | PAFAH1B3 inh | PAFAH1B2 FP inh | pPAFAH FP inh | PKA-R2B activ | PKA-R1A act | PAFAH2 confirm
CN(C1(C)CCS(=O)(=O)C1)S(=O)(=O)c1cccc([N+](=O)[O-])c1 (configuration not stated) | 5 | 5 | 1 | 1 | -1 | -7 | .
COc1ccc(CCNC(=O)COC(=O)c2ccc(C)s2)cc1OC | 6 | 6 | 7 | -1 | 1 | -3 | .
Cc1ccc(NC(=O)COC(=O)c2cc(Cl)ccc2[N+](=O)[O-])cc1 | 56* | 3 | 5 | 4 | -9 | -8 | 38*
CC(C)(CC(=O)OCC(=O)Nc1ccccc1F)CC1=NS(=O)(=O)c2ccccc2N1 | 31* | 1 | -7 | 0 | 4 | 6 | 28
N#Cc1ccccc1OCC(=O)NNC(=O)CCC1CCCC1 | 41* | 1 | 6 | 16 | -3 | 4 | 26
O=C(CC1CCCC1)Nc1ccc(Br)cc1 | 1 | 1 | 2 | 0 | -4 | 11 | .
Cc1ccc(C(=O)OCC(=O)NCc2cccs2)cc1S(=O)(=O)N1CCOCC1 | 49* | 2 | -1 | 14 | -5 | 4 | 38*
Cc1ccc(Cl)cc1NC(=O)COC(=O)CC1CCCCC1 | 31* | 6 | 11 | 13 | -7 | -4 | 22
CC(=NNC(=O)c1ccncc1)c1cccc(Cl)c1 | 3 | 7 | 3 | . | 4 | -8 | .
O=C(CC12CC3CC(CC(C3)C1)C2)NCC(=O)N1CCc2ccccc2C1 | 81* | 9 | 12 | 10 | -8 | 3 | 71*
O=C1CN(C(=O)COC(=O)c2ccc(Br)o2)c2ccccc2N1 | 6 | -1 | 4 | 3 | -3 | 4 | .
O=C(Nc1ccc(S(=O)(=O)N2CCCC2)cc1)C1CC(=O)N(CCc2ccccc2)C1 (configuration not stated) | . | . | . | . | -1 | -2 | .
COc1cccc(-c2nc3ccc(O)cc3c(=O)o2)c1 | 72* | 0 | 5 | -4 | 4 | -6 | 52*
CC1(C)CC(=O)C=C(c2ccc(-c3ccc4[nH]ccc4c3)cc2)C1=O | . | . | . | . | 0 | -21 | .
Cc1cc(C)c(S(=O)(=O)N2CCC(C(=O)NCc3ccncc3)CC2)c(C)c1 | 101* | 1 | -6 | -2 | -11 | 0 | -1
COC(=O)c1ccc(/C(O)=C(\C#N)c2nc3ccccc3s2)cc1 | 8 | 4 | 23 | 9 | 0 | -4 | .
Cc1cc(C)c(OCC(=O)OCC(=O)NCc2ccco2)c(C)c1 | . | . | . | . | -8 | 1 | .
O=C1OC(O)c2cccc3cccc1c23 (configuration not stated) | . | . | . | . | -3 | 7 | .
COc1cc(/C=C/C(=O)OCC(=O)Nc2cc(S(=O)(=O)N(C)C)ccc2Cl)ccc1O | 60* | -1 | 2 | 8 | 4 | -8 | 60*
O=C(NC1CCCCC1)C(c1ccncc1)N(CC1CCCO1)C(=O)C(F)(F)F (configuration not stated) | 41* | 2 | 2 | -2 | -5 | 9 | 19
C=CCNC(=O)/C(C#N)=C/c1cc(Br)ccc1OC | 33* | -2 | -5 | 1 | -4 | 8 | 16
O=c1oc(-c2ccccc2)nc2sc3c(c12)CCCC3 | 49* | 6 | -1 | -5 | -5 | -3 | 37*
O=C(Nc1cccc2ccccc12)C1CCN(C(=O)NCc2ccccc2)CC1 | 9 | -3 | 4 | 4 | -3 | 12 | .
Cc1ccsc1C(=O)OCC(=O)N(C)C1CCCCC1 | 36* | 3 | 13 | 3 | 8 | -4 | 17
O=C(O)CN1C(=O)/C(=C\c2ccccc2OCc2ccc(F)cc2)SC1=S | 39* | 2 | 16 | 14 | 10 | -1 | 35*
SMILES | PAFAH2 FP inh | PAFAH1B3 inh | PAFAH1B2 FP inh | pPAFAH FP inh | PKA-R2B activ | PKA-R1A act | PAFAH2 confirm
Cc1ccc(C(=O)OCC(=O)NCc2ccco2)cc1C | 59* | 4 | 4 | 5 | 0 | -6 | 34*
Cc1ccc(S(=O)(=O)N2CCCCC2)cc1NC(=O)COC(=O)c1ccccc1F | 52* | 0 | -5 | 12 | 3 | 4 | 53*
O=C(OCc1cc(=O)n2c(n1)sc1ccccc12)c1ccc(O)cc1 | 34* | 4 | 0 | 5 | -3 | -2 | 7
COc1ccc(NC(=O)COC(=O)c2ccc(-n3cnnn3)cc2)cc1Cl | 35* | 1 | -4 | -1 | -16 | -17 | 27
Cc1nn(CC(C)C)c(Cl)c1C(=O)N(C)CC(=O)Nc1ccc(Cl)cc1 | . | . | . | . | -11 | -4 | .
COc1ccc(C2CC(c3ccccc3)=NN2C(=O)COC(=O)c2cccnc2Cl)cc1 (configuration not stated) | 2 | -1 | 3 | -6 | -7 | -4 | .
Cc1cccc(C(=O)Oc2cccc3c(O)cccc23)c1 | -3 | 3 | 1 | 12 | -9 | -7 | .
N#Cc1ccc(S(=O)(=O)NCCc2ccncc2)cc1 | -6 | -1 | 3 | . | 2 | -7 | .
CC(=O)Nc1ccc(S(=O)(=O)NCCC(=O)NC(C)c2cccs2)cc1 (configuration not stated) | -10 | 5 | 3 | 1 | -3 | -9 | .
COC(=O)c1c(NC(=O)c2cccc(S(=O)(=O)N3CCN(C)CC3)c2)sc(C)c1C | 30* | -2 | 1 | 5 | -14 | -10 | 16
N/C(Cc1ccc([N+](=O)[O-])cc1)=N\OC(=O)Cc1ccccc1 | 9 | -5 | 6 | 6 | 8 | 3 | .
O=C(Oc1ccc(-c2csnn2)cc1)C1CC1 | 75* | 7 | 6 | 20 | -12 | -8 | 76*
O=C(CCc1[nH]c2ccccc2c1Sc1ccccc1)NCCO | 37* | -1 | 3 | 2 | -13 | -9 | 27
